Test results as given in PubChem BioAssay (EPA / NIEHS).
Inconclusive results are not listed. A structure can be active in one record and inactive in another. Activity calls are given as the source filed them. The calls were made as follows, unless noted: active = hit-call score of the fitted dose curve at least 0.9, where 1 is the maximum; inconclusive = response in the unintended direction; inactive = score below 0.9.

Experiments:
[1] = biological target: Agonist Androgen Response Element (ARE), AR (gene 367) (UniProt P10275); assay: OT_AR_ARELUC_AG_1440: Odyssey Thera (OT) 24-hour CHO-K1 Luciferase Assay for Agonist Androgen Response Element (ARE) (AID 2283379)
In short: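 Seed CHO-K1 cells; dose compounds for 24 h; add D-luciferin plus ATP in PBS; read luminescence. Signal increase relative to vehicle defines agonist activity, with at least 3 replicate wells per sample.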

[2] = biological target: Estrogen receptor beta (Homo sapiens) (UniProt Q92731); assay: OT_ER_ERbERb_1440: Odyssey Thera (OT) 24-hour HEK293T Protein-Complementation Assay for Estrogen Receptor-beta/-beta Homodimer (AID 2283380);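 also: fluorescence gain from ER beta LBD homodimer complementation read by laser scanning cytometry; scored as signal increase over DMSO baseline for both agonists and antagonists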
In short: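 HEK293T cells stably expressing human ER-beta LBD (aa 310-547) PCA homodimer pair, dosed 24 h; formaldehyde-fixed, Draq5-stained. Readout: increase in nuclear (agonist) or nuclear plus cytoplasmic (antagonist) fluorescence intensity versus DMSO, gain-of-signal fitting.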

[3] = biological target: Estrogen receptor (Homo sapiens) (UniProt P03372); assay: OT_ERa_GFPERaERE_0120: Odyssey Thera (OT) 2-hour HeLa Transcription Induction Assay for Estrogen Receptor (AID 2283382)
In short: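 HeLa, 384-well, 2 h chemical exposure; GFP reporter induction (ERE), fluorescence microscopy; high content image analysis; positive fitting direction vs DMSO.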

[4] = biological target: Retinoic acid receptor RXR-alpha (Homo sapiens) (UniProt P19793); assay: OT_NURR1_NURR1RXRa_0480: Odyssey Thera (OT) 8-hour HEK293T Protein Complementation Assay for Nurr1/retinoid X receptor (RXR) (AID 2283385)
In short: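 8 h compound exposure, HEK293T; Nurr1/RXRα fragment complementation; fluorescence intensity; positive fitting direction vs DMSO baseline.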

[5] = biological target: Peroxisome proliferator-activated receptor gamma (Homo sapiens) (UniProt P37231); assay: OT_PPARg_PPARgSRC1_0480: Odyssey Thera (OT) 8-hour Protein-Complementation Assay for Peroxisome Proliferator-activated Receptor Gamma / SRC-1 Co-activator (AID 2283387);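 also: nuclear to cytoplasmic split Venus YFP fluorescence ratio reporting PPARg SRC-1 interaction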
In short: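 HEK293T transiently transfected with PPARg and SRC-1 fused to Venus YFP fragments, compounds 8 h at 37C. Fixed, Draq5-stained cells imaged; nuclear/cytoplasmic 488 nm fluorescence ratio over at least 350 cells per image; gain fitted versus DMSO.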

[6] = biological target: Peroxisome proliferator-activated receptor gamma (Homo sapiens) (UniProt P37231); assay: OT_PPARg_PPARgSRC1_1440: Odyssey Thera (OT) 24-hour Protein-Complementation Assay for Peroxisome Proliferator-activated Receptor Gamma/ SRC-1 Co-activator (AID 2283388)
In short: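 Readout is the 488 nm N/C fluorescence ratio from fixed, Draq5-stained HEK293T cells after 24 h compound exposure. Cells carried transiently transfected PPARg and SRC-1 fused to Venus fragments, transfected 48 h before treatment.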

[7] = CEETOX_H295R_11DCORT: CeeTox H295R High-throughput Steroidogenesis Assay for 11-Deoxycortisol (11DCORT) (AID 2283432; active = hit-call score of the fitted dose curve at least 0.9, where 1 is the maximum; inactive = score below 0.9;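 as to AC50: 11-deoxycortisol secreted into the medium measured by LC-MS/MS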); settings: actives raise or lower the signal
In short: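 H295R cells prestimulated 48 h with 10 uM forskolin, then exposed 48 h to chemical in 0.1% DMSO. 11-Deoxycortisol in medium quantified by HPLC-MS/MS after MTBE extraction; bidirectional fit versus DMSO. MTT viability read in same wells.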

[8] = CEETOX_H295R_OHPREG: CeeTox H295R High-throughput Steroidogenesis Assay for OH-Pregnenolone (OHPREG) (AID 2283434; active = hit-call score of the fitted dose curve at least 0.9, where 1 is the maximum; inactive = score below 0.9); settings: actives raise or lower the signal
In short: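 Human adrenal H295R cells were prestimulated 48 h with 10 uM forskolin, then exposed 48 h to chemical in 0.1% DMSO. Medium 17alpha-hydroxypregnenolone was quantified by HPLC-MS/MS after MTBE extraction; bidirectional fitting versus DMSO baseline.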

[9] = biological target: Norway rat Vesicular Monoamine Transporter (VMAT2), neurotransmitter transporter, Slc18a2 (gene 25549) (UniProt Q01827); assay: NVS_TR_rVMAT2: NovaScreen (NVS) Transporter Assay for Norway rat Vesicular Monoamine Transporter (VMAT2), neurotransmitter transporter (AID 2283376);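 also: actives lower the bound radioligand signal below the DMSO level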
In short: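 Rat forebrain tissue preparation used in a cell-free radioligand binding format; displacement read by filter-based scintillation counting 1 hour after dosing. Primary screen in duplicate at 25 uM, actives then run in concentration series; loss of signal versus DMSO baseline.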

[10] = biological target: Bile acid receptor (Homo sapiens) (UniProt Q96RI1); assay: OT_FXR_FXRSRC1_0480: Odyssey Thera (OT) 8-hour HEK293T Protein-Complementation Assay for Farnesoid X receptor/SRC-1 Co-activator (AID 2283383)
In short: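 Human kidney HEK293T cells carried FXR/SRC-1 fragment-complementation constructs. Compounds were added and incubated 8 h. Reporter reassembly upon receptor–co-activator interaction was then quantified by fluorescence, with curves fitted in the positive direction relative to DMSO.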

[11] = biological target: Bile acid receptor (Homo sapiens) (UniProt Q96RI1); assay: OT_FXR_FXRSRC1_1440: Odyssey Thera (OT) 24-hour HEK293T Protein-Complementation Assay for Farnesoid X receptor/SRC-1 Co-activator (AID 2283384)
In short: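 Compounds are applied to human kidney HEK293T cells expressing bait and prey fused to reporter protein fragments; after 24 h, reconstituted reporter fluorescence is measured. Activity is fitted as signal gain over DMSO.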

[12] = biological target: mouse Estrogen Receptor alpha (Era), Esr1 (gene 13982) (UniProt P19785); assay: NVS_NR_mERa: NovaScreen (NVS) Nuclear Receptor Binding Assay for mouse Estrogen Receptor alpha (Era) (AID 2283378);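 also: hit means loss of bound radioligand signal relative to DMSO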
In short: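 Filter radiodetection of radioligand displacement from extracted receptor protein, measured 18 h post-dose. Single 25 uM concentration in duplicate initially, with concentration-series follow-up. Binding loss fitted relative to DMSO.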

[13] = biological target: Retinoic acid receptor RXR-alpha (Homo sapiens) (UniProt P19793); assay: OT_NURR1_NURR1RXRa_1440: Odyssey Thera (OT) 24-hour HEK293T Protein Complementation Assay for Nurr1/retinoid X receptor (RXR) (AID 2283386)
In short: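 Interaction of Nurr1 with RXRα brings fused reporter fragments together in human HEK293T cells, restoring a functional reporter. Fluorescence intensity is measured 24 h after chemical treatment, and values are analysed in the positive direction against DMSO.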

[14] = biological target: human Norepinephrine Transporter (NET), SLC6A2 (gene 6530) (UniProt P23975); assay: NVS_TR_hNET: NovaScreen (NVS) Transporter Assay for human Norepinephrine Transporter (NET) (AID 2283377);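 also: cell-free membrane protein extracted from CHO cells expressing human NET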
In short: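 Radioligand binding to human NET in cell-free CHO-derived protein preparations, read by filter-based scintillation counting 1 hour after dosing. Loss of signal versus DMSO baseline indicated displacement; primary screening in duplicate at 25 uM, actives then titrated.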

[15] = biological target: human Dopamine Transporter (DAT), SLC6A3 (gene 6531) (UniProt Q01959); assay: NVS_TR_hDAT: NovaScreen (NVS) Transporter Assay for human Dopamine Transporter (DAT) (AID 2283374);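 also: activity means loss of bound radioligand signal relative to DMSO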
In short: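 Cell-free radioligand binding to extracted human DAT protein, read 1 h after dosing by filter-based scintillation counting. Loss of specific binding scored against DMSO baseline; primary screen in duplicate at 25 uM, actives then run in concentration series.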

Measured: AC50

Peroxisome proliferator-activated receptor gamma (Homo sapiens), sequence (P37231 whole entry, looked up, the tested form may be a part): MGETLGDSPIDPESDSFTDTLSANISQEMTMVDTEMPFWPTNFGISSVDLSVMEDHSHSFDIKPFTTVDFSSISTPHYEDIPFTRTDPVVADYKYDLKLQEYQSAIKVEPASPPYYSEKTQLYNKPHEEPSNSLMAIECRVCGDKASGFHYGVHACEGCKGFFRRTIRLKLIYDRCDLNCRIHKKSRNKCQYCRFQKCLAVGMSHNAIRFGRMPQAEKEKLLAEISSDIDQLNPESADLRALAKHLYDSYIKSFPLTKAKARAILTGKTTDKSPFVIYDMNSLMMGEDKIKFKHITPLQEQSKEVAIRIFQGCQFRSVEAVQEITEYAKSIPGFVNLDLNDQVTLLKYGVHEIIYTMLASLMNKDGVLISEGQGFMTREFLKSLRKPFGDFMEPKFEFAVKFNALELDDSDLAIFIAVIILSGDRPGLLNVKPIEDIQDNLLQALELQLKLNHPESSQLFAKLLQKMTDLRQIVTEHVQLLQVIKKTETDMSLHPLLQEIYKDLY
Retinoic acid receptor RXR-alpha (Homo sapiens), sequence (P19793 whole entry, looked up, the tested form may be a part): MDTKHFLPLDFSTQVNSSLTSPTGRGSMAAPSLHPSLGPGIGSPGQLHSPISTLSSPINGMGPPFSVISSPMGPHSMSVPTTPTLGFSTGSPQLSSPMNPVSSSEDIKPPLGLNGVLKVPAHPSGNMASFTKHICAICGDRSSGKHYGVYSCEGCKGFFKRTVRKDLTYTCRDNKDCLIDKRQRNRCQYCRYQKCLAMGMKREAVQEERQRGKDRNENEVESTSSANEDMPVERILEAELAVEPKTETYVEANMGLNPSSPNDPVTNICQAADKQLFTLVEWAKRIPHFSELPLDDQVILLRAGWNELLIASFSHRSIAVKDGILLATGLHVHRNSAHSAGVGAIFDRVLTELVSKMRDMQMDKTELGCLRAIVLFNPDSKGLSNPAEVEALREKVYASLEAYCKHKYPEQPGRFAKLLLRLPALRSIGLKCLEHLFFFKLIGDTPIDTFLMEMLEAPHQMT
Bile acid receptor (Homo sapiens), sequence (Q96RI1 whole entry, looked up, the tested form may be a part): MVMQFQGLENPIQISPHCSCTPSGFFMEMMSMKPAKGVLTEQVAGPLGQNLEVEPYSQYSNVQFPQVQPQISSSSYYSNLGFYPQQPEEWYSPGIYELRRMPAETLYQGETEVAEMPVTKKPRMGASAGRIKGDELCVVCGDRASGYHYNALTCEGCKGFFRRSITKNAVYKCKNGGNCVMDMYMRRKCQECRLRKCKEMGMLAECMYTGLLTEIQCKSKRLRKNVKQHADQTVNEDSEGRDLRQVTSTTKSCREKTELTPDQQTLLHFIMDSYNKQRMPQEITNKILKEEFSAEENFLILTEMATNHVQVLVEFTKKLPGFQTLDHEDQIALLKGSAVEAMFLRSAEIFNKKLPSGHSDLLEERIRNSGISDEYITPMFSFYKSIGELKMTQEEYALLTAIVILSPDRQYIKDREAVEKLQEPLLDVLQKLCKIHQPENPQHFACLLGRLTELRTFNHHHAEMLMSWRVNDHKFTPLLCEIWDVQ
Estrogen receptor (Homo sapiens), sequence (P03372 whole entry, looked up): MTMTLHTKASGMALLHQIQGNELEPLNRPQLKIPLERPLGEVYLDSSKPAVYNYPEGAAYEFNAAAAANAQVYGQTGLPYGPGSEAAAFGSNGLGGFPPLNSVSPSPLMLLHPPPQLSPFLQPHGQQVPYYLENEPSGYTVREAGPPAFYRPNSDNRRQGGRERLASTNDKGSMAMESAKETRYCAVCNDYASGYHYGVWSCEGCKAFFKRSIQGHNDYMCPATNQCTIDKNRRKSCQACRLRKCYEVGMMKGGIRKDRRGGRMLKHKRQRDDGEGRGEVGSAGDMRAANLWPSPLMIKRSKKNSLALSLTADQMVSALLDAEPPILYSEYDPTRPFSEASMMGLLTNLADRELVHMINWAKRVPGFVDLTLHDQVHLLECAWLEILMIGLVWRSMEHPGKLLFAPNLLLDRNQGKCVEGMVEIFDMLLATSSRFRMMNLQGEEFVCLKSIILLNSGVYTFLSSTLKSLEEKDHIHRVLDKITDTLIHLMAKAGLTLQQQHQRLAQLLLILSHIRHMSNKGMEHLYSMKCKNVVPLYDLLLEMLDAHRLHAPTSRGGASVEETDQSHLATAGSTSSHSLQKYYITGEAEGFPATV
Norway rat Vesicular Monoamine Transporter (VMAT2), neurotransmitter transporter, Slc18a2 (gene 25549), sequence (Q01827 whole entry, looked up): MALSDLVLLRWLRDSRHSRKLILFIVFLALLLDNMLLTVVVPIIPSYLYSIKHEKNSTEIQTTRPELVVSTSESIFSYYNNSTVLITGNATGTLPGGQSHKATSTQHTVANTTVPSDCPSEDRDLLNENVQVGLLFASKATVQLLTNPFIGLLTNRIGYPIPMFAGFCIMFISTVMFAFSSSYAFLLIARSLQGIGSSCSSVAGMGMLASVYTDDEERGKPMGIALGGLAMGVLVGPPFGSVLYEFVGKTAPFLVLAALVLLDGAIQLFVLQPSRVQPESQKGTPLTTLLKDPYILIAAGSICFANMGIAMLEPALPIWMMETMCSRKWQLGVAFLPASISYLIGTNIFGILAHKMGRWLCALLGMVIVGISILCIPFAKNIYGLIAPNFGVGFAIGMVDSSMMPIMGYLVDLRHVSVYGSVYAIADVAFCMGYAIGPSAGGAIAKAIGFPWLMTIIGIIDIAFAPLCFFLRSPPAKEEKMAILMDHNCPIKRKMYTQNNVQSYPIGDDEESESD
human Norepinephrine Transporter (NET), SLC6A2 (gene 6530), sequence (P23975 whole entry, looked up): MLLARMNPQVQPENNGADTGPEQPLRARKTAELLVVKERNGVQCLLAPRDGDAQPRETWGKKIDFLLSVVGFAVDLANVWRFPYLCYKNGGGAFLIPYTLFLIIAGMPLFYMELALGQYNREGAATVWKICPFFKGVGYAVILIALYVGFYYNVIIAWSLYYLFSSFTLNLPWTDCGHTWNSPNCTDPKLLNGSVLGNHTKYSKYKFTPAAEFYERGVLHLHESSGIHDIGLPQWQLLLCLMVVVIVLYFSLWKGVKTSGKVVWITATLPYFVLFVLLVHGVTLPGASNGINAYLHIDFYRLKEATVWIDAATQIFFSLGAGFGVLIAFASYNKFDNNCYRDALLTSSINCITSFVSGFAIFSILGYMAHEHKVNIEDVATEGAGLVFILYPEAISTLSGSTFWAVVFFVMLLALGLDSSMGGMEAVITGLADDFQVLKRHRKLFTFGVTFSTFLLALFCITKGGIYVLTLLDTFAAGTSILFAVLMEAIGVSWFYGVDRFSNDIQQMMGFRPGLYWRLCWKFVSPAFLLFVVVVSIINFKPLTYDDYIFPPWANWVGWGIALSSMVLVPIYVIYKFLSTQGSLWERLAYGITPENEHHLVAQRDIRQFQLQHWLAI
Agonist Androgen Response Element (ARE), AR (gene 367), sequence (P10275 whole entry, looked up): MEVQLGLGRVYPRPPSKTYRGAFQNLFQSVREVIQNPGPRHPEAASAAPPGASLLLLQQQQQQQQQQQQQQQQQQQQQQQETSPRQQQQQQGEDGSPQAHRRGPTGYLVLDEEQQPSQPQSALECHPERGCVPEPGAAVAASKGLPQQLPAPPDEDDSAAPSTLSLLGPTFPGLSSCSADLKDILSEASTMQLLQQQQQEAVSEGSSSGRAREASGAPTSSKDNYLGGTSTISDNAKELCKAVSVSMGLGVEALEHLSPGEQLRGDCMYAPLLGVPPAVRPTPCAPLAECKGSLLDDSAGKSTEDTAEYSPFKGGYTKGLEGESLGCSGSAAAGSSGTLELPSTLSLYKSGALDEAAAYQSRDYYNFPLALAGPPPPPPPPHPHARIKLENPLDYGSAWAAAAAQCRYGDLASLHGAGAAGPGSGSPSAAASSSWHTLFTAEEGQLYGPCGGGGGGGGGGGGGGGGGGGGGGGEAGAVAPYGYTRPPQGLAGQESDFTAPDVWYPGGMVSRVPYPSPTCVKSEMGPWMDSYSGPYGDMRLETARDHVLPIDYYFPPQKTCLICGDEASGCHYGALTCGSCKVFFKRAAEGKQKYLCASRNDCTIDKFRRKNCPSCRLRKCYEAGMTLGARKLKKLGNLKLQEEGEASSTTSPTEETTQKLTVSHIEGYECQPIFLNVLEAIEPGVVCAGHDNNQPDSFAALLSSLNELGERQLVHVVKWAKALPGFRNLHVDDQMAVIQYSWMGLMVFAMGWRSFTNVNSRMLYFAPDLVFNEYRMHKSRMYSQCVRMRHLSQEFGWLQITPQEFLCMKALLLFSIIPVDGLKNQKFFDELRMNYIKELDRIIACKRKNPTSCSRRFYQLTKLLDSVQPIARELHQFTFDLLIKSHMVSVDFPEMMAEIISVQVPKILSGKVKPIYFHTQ
Estrogen receptor beta (Homo sapiens), sequence (Q92731 whole entry, looked up, the tested form may be a part): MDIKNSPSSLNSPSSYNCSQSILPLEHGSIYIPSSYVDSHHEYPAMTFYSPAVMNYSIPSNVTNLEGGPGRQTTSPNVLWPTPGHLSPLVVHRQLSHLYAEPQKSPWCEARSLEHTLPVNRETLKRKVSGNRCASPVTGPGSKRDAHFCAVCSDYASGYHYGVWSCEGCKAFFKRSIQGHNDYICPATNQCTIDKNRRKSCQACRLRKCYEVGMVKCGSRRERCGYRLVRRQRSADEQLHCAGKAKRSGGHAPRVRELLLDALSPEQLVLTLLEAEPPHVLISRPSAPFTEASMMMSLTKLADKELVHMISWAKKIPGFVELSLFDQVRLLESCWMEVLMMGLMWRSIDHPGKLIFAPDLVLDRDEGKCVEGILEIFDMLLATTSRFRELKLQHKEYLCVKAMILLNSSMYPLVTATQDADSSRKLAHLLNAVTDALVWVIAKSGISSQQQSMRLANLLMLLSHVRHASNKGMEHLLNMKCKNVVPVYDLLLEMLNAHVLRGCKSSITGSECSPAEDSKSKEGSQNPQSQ

CNC(=O)Oc1cccc2c1OC(C)(C)C2
inactive: [1] | [2] | [3] | [4] | [5] | [6] | [7] | [8]

CC(C)(OOC(C)(C)c1ccccc1)c1ccccc1
active: [2] 9.59 µM | [10] 58.3 µM | [11] 65.1 µM
inactive: [9] | [1] | [5] | [6]

CCCCCOC(=O)c1ccccc1C(=O)OCCCCC
inactive: [12] | [2] | [5] | [6] | [7] | [8]
active: [3] 12.1 µM

N#CC(Br)Br
inactive: [2] | [3] | [11] | [5] | [6]

C=CCc1ccc2c(c1)OCO2
inactive: [9] | [2] | [4] | [13] | [5] | [6]

Nc1ccc([N+](=O)[O-])cc1
inactive: [14] | [1] | [2] | [4] | [5] | [6]
active: [11] 13.3 µM

ClC1=C(Cl)C2(Cl)C3C(Cl)C=CC3C1(Cl)C2(Cl)Cl (stereo not drawn)
inactive: [2] | [3] | [5] | [6]

[O-][Cl+]O
inactive: [2] | [3] | [5] | [6]

CC(C)(C)OOC(C)(C)CCC(C)(C)OOC(C)(C)C
inactive: [2]

CN(C)[C@@H]1C(=O)C(C(N)=O)=C(O)[C@@]2(O)C(=O)C3=C(O)c4c(O)cccc4[C@@](C)(O)[C@H]3C[C@@H]12
inactive: [14] | [2] | [10] | [11] | [4] | [5] | [6]

CCCCCCCCOC(=O)c1ccc(C(=O)OCCCCCCCC)c(C(=O)OCCCCCCCC)c1
inactive: [9] | [2] | [10] | [11] | [13] | [5] | [6]

C[N+](C)(C)CC1CO1 (stereo not drawn)
active: [1] 26.1 µM
inactive: [2] | [3] | [5] | [6]

OCCOCCO
inactive: [2] | [3] | [11] | [5] | [6]

CN(C)c1ccccc1
inactive: [2] | [10] | [11] | [13]

CCCCCCCCCCCCCN1CC(C)OC(C)C1 (stereo not drawn)
inactive: [2] | [3] | [13] | [5] | [6]
active: [13] 81.7 µM | [7] 9.71 µM | [8] 12.5 µM

ClC1=C(Cl)[C@]2(Cl)[C@H]3[C@H]([C@@H]4C=C[C@H]3C4)[C@@]1(Cl)C2(Cl)Cl
inactive: [12] | [3] | [5] | [6]

COP(=S)(OC)SCN1C(=O)c2ccccc2C1=O
inactive: [2] | [10] | [11] | [4] | [5] | [6] | [7] | [8]
active: [14] 2.04 µM

Cc1ccc([N+](=O)[O-])cc1
inactive: [2] | [3] | [5] | [6]

O=C1CCCO1
inactive: [1] | [2] | [11] | [4] | [5] | [6]

O=P(OCCCl)(OCCCl)OCCCl
not listed: [1] | [3] | [9] | [12] | [14] | [15]
inactive: all other assays above

CC(C)(C)C(O)(CCc1ccc(Cl)cc1)Cn1cncn1 (stereo not drawn)
active: [15] 4.04 µM | [14] 14.3 µM | [7] 1.85 µM | [8] 0.503 µM
inactive: [4] | [5] | [6]

OCCCBr
inactive: [2] | [3] | [5] | [6]
